Pf growth 96h: inhibits malaria parasite growth, 96 h; P. falciparum luciferase reporter growth, 96 h; Potency, µM (highest dose often 28.7 µM), without a hit: at the top dose activity change, negative = inhibition, hits mostly inhibitors; 320,000 tested, 6.9% active; AID 504834; also: % is scaled to controls: 0 for no effect and ±100 for the full control effect
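Readout is luminescence from an integrated firefly luciferase in P. falciparum. Red cells, 2% hematocrit and 0.05% parasitemia final, were cultured with compound through two parasite generations (96 hours) at 37 C, 5% CO2.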
AMA1-RON2 inh: inhibitors of Plasmodium falciparum AMA1-RON2 interaction. AlphaScreen AMA1-biotinylated RON2 peptide binding. Potency, µM (doses to about 58.2 µM), for the others: at the highest dose activity change, negative = inhibition, hits mostly inhibitors. 360,000 tested, 0.2% active;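 also: 0% = vehicle wells and -100% = peptide control; nearly all actives have a fitted effect of over 45% in size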
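AMA1 (3D7) with his tag at 25 nM final met compounds first, then biotinylated RON2 peptide at 25 nM; detection used donor plus acceptor beads, 10 µg/mL apiece, read by AlphaScreen after 30 min at room temperature.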
Sm TGR block: inhibitors of Schistosoma mansoni thioredoxin glutathione reductase. Q962Y6. purified TGR, DTNB reduction, TNB absorbance 405 nm. Potency, µM (titrated, usually from 114 µM), inactives show at the top dose activity change, negative = inhibition, most hits filed as inhibitors. 360,000 tested, 3% active. AID 485364; also: % is scaled to controls: 0 for no effect and ±100 for the full control effect; nearly all actives have a fitted effect of over 60% in size
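Kinetic colorimetric format: TGR-catalysed, NADPH-driven DTNB reduction monitored via TNB absorbance. Enzyme dispensed at 20 nM; compound exposure 15 min at room temperature before reaction start.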
Pf growth 48h: P. falciparum growth inhibition at 48 hours (one generation). AID 504832. 310,000 tested, 5.9% active. Potency, µM (series often up to 28.7 µM), inactives show top-dose activity change, negative = inhibition, hits mostly inhibitors. P. falciparum luciferase growth in erythrocytes, 48 h; also: % is scaled to controls: 0 for no effect and ±100 for the full control effect
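A one-generation exposure of luciferase-tagged malaria parasites in RPMI 1640/Albumax erythrocyte culture, 37 C and 5% CO2. Inhibition is inferred from decreased luminescence after adding detection reagent.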
NS1 inh: inhibitors of influenza NS1 protein function. Potency, µM (series often up to 46.1 µM), without a hit: top-dose activity, positive = more growth. 270,000 tested, 0.4% active; calls by dose curve; also: actives are rising curves; nearly all actives have a fitted effect of over 50% in size
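OD600 was taken as the measure of yeast growth restored by compound in an NS1-expressing S. cerevisiae strain. Cells had been washed out of glucose medium and diluted 1:100 into galactose -URA medium, pH 6.0.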
* hit, by the source's call; ? = inconclusive; . = not tested or not shown; [ ] = dose if it differs, or a comment. Rows were chosen to be rich in hits. Some 11% of all compounds tested hit in one or more screens of this group. Unless noted, calls follow the shape of the dose curve; as a rule, active = well fitted curve in the direction sought with a large enough effect; inconclusive = small, poorly fitted or top-dose-only effect, or another doubt; inactive = no such curve, though single readings can be large; an effect the other way counts as inactive or inconclusive. Potency is read from the fitted curve at half-maximal effect.

SMILES | Pf growth 96h | AMA1-RON2 inh | Sm TGR block | Pf growth 48h | NS1 inh
CCOC(=O)C1CCCN(S(=O)(=O)NC[C@H]2O[C@@H](n3cnc4c(N)ncnc43)[C@H](O)[C@@H]2O)C1 (stereo partly specified) | . | 1% | . | . | .
CC1=C(C(=O)Nc2ccc([N+](=O)[O-])cc2)C(c2cccc(C(F)(F)F)c2)NC(=S)N1c1ccccc1 (stereo unspecified) | . | 38% | -13% | 13µM* | 27%
COc1ccccc1-n1cnnc1SCC(=O)NC1CCCC1 | 29% | -4% | -7% | 4% | .
COc1cc(C(=S)N2CCOCC2)cc(OC)c1O | 2% | 1% | 1% | 5% | 6%
COc1ccc([C@@]2(O)c3c(ccc(CC=C(C)C)c3O)NC(=O)[C@@H]2OC)cc1 | -25% | 0% | -22% | ? | 11%
Cc1cc(N2CCC(C)CC2)nc(-n2nc(C)cc2C)n1 | . | -1% | -14% | 0.74µM* | -3%
C=CCn1c(O)c(CN2CCCCC2)c(C)c(C#N)c1=O | 15% | -15% | 13µM* | -7% | .
COc1ccc(C(CNC(=O)C(CCSC)NC(=O)c2ccccc2Cl)N2CCCCC2)cc1 (stereo unspecified) | ? | 1%[11.6 µM] | -2% | 7.4µM* | .
O=C1NC(Cc2c[nH]c3ccccc23)C(=O)N1Cc1ccc(CN2C(=O)NC(Cc3c[nH]c4ccccc34)C2=O)cc1 (stereo unspecified) | -19% | 2% | 21% | 5.2µM* | ?
Cc1cccc(NC(=O)c2cc(-c3cc(Cl)ccc3O)n[nH]2)c1 | 2.3µM* | 56% | 7% | 2.6µM* | 1%
N#CC1=C(N)Oc2ccc3ccccc3c2C1c1cccnc1 (stereo unspecified) | 0% | -4% | 40µM* | -22% | -13%
Cc1ccc(NC(=O)CCCn2c(=S)[nH]c3ccsc3c2=O)cc1C | ? | 128% | -9% | 16% | 20%
CN(C)c1ccc(Nc2nc(N)c([N+](=O)[O-])c(N3CCOCC3)n2)cc1 | 10µM* | ? | -16% | ? | 17%
C/C(=N\NC(=O)c1cccc(Br)c1)c1cccnc1 | -29% | 35% | 8% | 38% | -7%
CCc1c(C)c2ccc(O)c(CN3CCCC3)c2oc1=O | 12µM* | 27% | -1% | ? | 1%
COc1ccc(-n2c(=O)c3c4c(sc3n(CC(=O)N3CCCCC3C)c2=O)CCC4)c(OC)c1 (stereo unspecified) | . | . | 5% | . | .
CCc1cc(=O)oc2c(C)c(OC(C)C(=O)NC3CC(C)(C)NC(C)(C)C3)ccc12 (stereo unspecified) | ? | -5% | -10% | ? | -14%
Cn1c(=O)c2c(nc(CN3CCN(C(=O)c4ccco4)CC3)n2Cc2ccccc2)n(C)c1=O | ? | -8% | 0% | 10µM* | -3%
Cc1nc2c(=O)[nH]c3ccccc3c2o1 | -5% | 7% | 1% | -11% | 1%
Cc1cccnc1NC(=O)C1CCCN1S(=O)(=O)c1ccc(Cl)cc1 (stereo unspecified) | 17% | 0% | ? | 13% | 5%
CN1CCN(c2ccc(NC(=O)c3cccc(OCc4ccccc4)c3)cc2)CC1 | . | ? | 0% | 10µM* | -13%
COc1cccc(-n2cc(C(=O)Nc3cc(OC)c(OC)c(OC)c3)c3ccccc3c2=O)c1 | . | . | 9% | . | .
O=S(=O)(O)c1cc(O)c2cc(Nc3ccccc3)ccc2c1 | . | -20% | . | . | .
CCCNC(=O)c1ccc(N2CCC3(CC2)CC(c2cccc(Br)c2)=NO3)c(NC(=O)c2ccc(Br)cc2)c1 | ? | 3% | 0% | ? | .
O=C1CC(N2CCSCC2)C(=O)N1c1ccccc1 (stereo unspecified) | ? | 3% | . | 6% | -2%
Cc1ccc(CCNC(=O)CCn2c(=O)c3cccn3c3ccc(F)cc32)cc1 | ? | 2% | -1% | -11% | 23%
CC1CCN(C(=O)CSc2nnc(CNC(=O)c3c(F)cccc3F)o2)CC1 | 34% | 7% | -10% | 14% | ?
Cc1ccc(Cl)cc1N1CCN(Cc2cc3c(cc2O)CCC3)CC1 | 0.15µM* | -5% | -27% | . | 7%
CC(C)C(C(=O)NC(C)(C)C)N(CCN1CCOCC1)C(=O)CNS(=O)(=O)c1ccccc1 (stereo unspecified) | 1.9µM* | 7% | 16% | -11% | 0%
Cc1cc(C)n(-c2nnc(NCc3ccc(Cl)cc3)nn2)n1 | 2.1µM* | -20% | 0% | ? | .

Assay outcomes: PubChem BioAssay, National Center for Advancing Translational Sciences (NCATS)
